Reference: PubChem BioAssay (NCATS)
“And” between values parts separate entries of the source, which are not always exact repeats. Identical values can stand only once. Results filed as inconclusive are left out. The source made the active and inactive calls. Unless noted, calls come from the whole dose curve; as a rule, active = well fitted curve in the direction sought with a large enough effect; inconclusive = small, poorly fitted or top-dose-only effect, or another doubt; inactive = no such curve, though single readings can be large; an effect the other way counts as inactive or inconclusive.

Columns and labels:
[1] = Cell Viability - MRC5 (AID 434; calls by dose curve;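 note: potency is the fitted concentration of half-maximal effect; cells exposed to compound for 40 hours at 37 °C; potency reflects cytotoxicity seen as loss of intracellular ATP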); conditions: MRC5 lung fibroblast viability, qHTS
Summary of the method: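 Decrease in intracellular ATP, quantified by luciferase light output, reflects compound toxicity toward MRC5 cells exposed for 40 hr in complete culture medium. Concentration-response curves, scaled between DMSO and 100 uM tamoxifen, gave AC50 values.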

[2] = target: Mitogen-activated protein kinase 10 (Mus musculus) (UniProt Q61831); assay: JNK3 AlphaScreen Assay (AID 530; active = well fitted curve in either direction with a large enough effect, not every such curve was filed as active;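 note: kinase came from lysate of stimulated human HepG2 cells; signal reports phosphorylation of biotinylated GST-cJun 1-79 at Ser73 with 10 µM ATP; % is set by controls: 0 for no effect and ±100 for the full control effect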); conditions: JNK3 lysate, c-Jun phosphorylation; series mostly up to 57.1 µM
Summary of the method: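 Biotinylated GST-cJun(1-79) served as substrate for JNK3 in HepG2 lysates stimulated with IL-1beta and TNF-alpha. ATP was 10 uM final, pH 7.6. Ser73 phosphorylation was quantified by AlphaScreen (680 nm excitation).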

[3] = Cell Viability - HUV-EC-C (AID 542); conditions: HUV-EC-C endothelial cell viability, qHTS; series mostly up to 92.2 µM; note: % is set by controls: 0 for no effect and ±100 for the full control effect; nearly all actives have a fitted effect of over 35% in size
Summary of the method: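 Concentration-dependent ATP loss in HUV-EC-C cells is the measure. Exposure lasts 40 hr at 37 °C; luminescence follows CellTiter-Glo addition, and Hill fits give AC50.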

[4] = Cell Viability - Mesenchymal (AID 546); conditions: mesenchymal cells viability, qHTS; series mostly up to 91.7 µM;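 note: cells exposed to compound for 40 hours before reading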
Summary of the method: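 In this qHTS cytotoxicity format, glomerulus-derived human mesenchymal kidney cells received compound for 40 hr, then luciferase-based ATP quantitation. Concentration-response data were fitted with the Hill equation.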

[5] = Cellular Toxicity (caspase-3) HepG2 (AID 654); conditions: HepG2 caspase-3 activation, luminescence, 0% = DMSO only, 100% = tamoxifen; series mostly up to 92.2 µM;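 note: cells exposed to compound for 16 hours before reading; 0% = DMSO alone and 100% = caspase signal from 100 µM tamoxifen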
Summary of the method: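 Concentration-response AC50 values reflect caspase-3/7 induction in HepG2 cells after 16 hours of compound exposure, quantified by luminescence from liberated aminoluciferin and referenced to 100 uM tamoxifen as full stimulation.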

[6] = Cellular Toxicity (caspase-3) Jurkat (AID 655); conditions: Jurkat caspase-3 activation, luminescence; caspase-3 activation: at 92.2 µM (top of the series), DMSO = 0%, tamoxifen = 100%;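 note: cells exposed to compound for 16 h at 37 °C before reading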
Summary of the method: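 5000 Jurkat cells/well; compound 16 hr, 37 °C; Caspase-Glo 3/7 added, 20 min RT; luminescence read. Norm: DMSO = 0%, tamoxifen 100 uM = 100%. AC50, Hill model.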

[7] = Cellular Toxicity (caspase-3) BJ (AID 658); conditions: BJ fibroblasts, luminescence, normalized: DMSO 0%, staurosporine 100%; series mostly up to 91.7 µM
Summary of the method: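 Plated BJ cells (1000/well) rested 5 hr, received compound for 16 hr at 37 °C, then Caspase-Glo 3/7 reagent for 1 hr at room temperature before luminescence reading.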

[8] = Cellular Toxicity (caspase-3) SK-N-SH (AID 661); conditions: SK-N-SH caspase-3 activation, qHTS; series mostly up to 91.7 µM
Summary of the method: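 Apoptosis readout in SK-N-SH neuroblastoma: Caspase-Glo 3/7 luminescence following 16 hr treatment in complete culture medium. Normalization used DMSO and 10 uM staurosporine controls.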

[9] = Cellular Toxicity (caspase-3) Hek293 (AID 664); conditions: HEK293 caspase-3 activation, DMSO = 0%, 100 µM tamoxifen = 100%; at 92.2 µM (top of the series);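 note: cells exposed to compound for 16 h at 37 °C before readout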
Summary of the method: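 Apoptosis readout: Caspase-Glo 3/7 signal in human HEK293 cells following 16-hour compound incubation. Responses scaled between DMSO baseline and 100 uM tamoxifen.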

[10] = Cellular Toxicity (caspase-3) N2a (AID 665); conditions: N2a cells, luminescence, normalized: DMSO 0%, 10 µM staurosporine 100%; series mostly up to 92.2 µM;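 note: compound exposure lasted 16 h at 37 °C before readout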
Summary of the method: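 Concentration-response qHTS: compound-induced caspase-3/7 luminescence in N2a cells (16 h, 37 °C), relative to DMSO and 10 uM staurosporine controls; AC50 obtained using the standard Hill equation.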

[11] = Cellular Toxicity (caspase-3) Renal Proximal Tubule (AID 667); conditions: renal proximal tubule cells; series mostly up to 91.7 µM;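 note: cells exposed to compound for 16 hours at 37 °C before detection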
Summary of the method: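 AC50 derived by standard Hill fit of concentration-response data, normalized between DMSO basal and 10 uM staurosporine as 100% stimulation. Cells: primary rat kidney proximal tubule, 16 h treatment at 37 °C.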

[12] = MultiTox-Fluor Cytotoxicity Assay - LYMP1-003 - Dead Cells (AID 961); conditions: LYMP1-003 lymphoblastoid cells, dead-cell protease fluorescence; series mostly up to 92.2 µM; note: nearly all actives have a fitted effect of over 70% in size
Summary of the method: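 Dead-cell protease release, detected as bis-AAF-R110 fluorescence at 485/520 nm, was measured in LYMP1-003 cells after 16 h compound treatment at 37 C. AC50 values came from Hill-modeled qHTS curves normalized to DMSO (0%) and 15 uM tetraoctylammonium bromide (100%).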

[13] = MultiTox-Fluor Cytotoxicity Assay - LYMP1-003 - Live Cells (AID 962); conditions: LYMP1-003 lymphoblastoid cells, MultiTox-Fluor live-cell protease fluorescence; series mostly up to 92.2 µM;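 note: cells exposed to compound for 16 hours at 37 °C; 0% = DMSO only and full loss = 92 µM tetraoctylammonium bromide; cytotoxic hits lower the live-cell protease signal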
Summary of the method: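 Human lymphoblastoid line LYMP1-003 in complete culture medium, treated 16 hr with titrated compounds. Viable cells quantified via cell-permeant GF-AFC substrate fluorescence; AC50 derived by Hill fitting.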

[14] = Cell Viability - LYMP2-013 (AID 970); conditions: LYMP2-013 lymphoblastoid cells viability; series mostly up to 92.2 µM;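 note: 0% = DMSO only and full inhibition = tetraoctylammonium bromide control; nearly all actives have a fitted effect of over 55% in size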
Summary of the method: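 In complete culture medium, human lymphoblastoid cells were dosed for 24 hr at 37 C, with tetraoctylammonium bromide (6.4pM to 92 uM) as positive control. Viability reflects luciferase-based ATP signal; AC50 derived from concentration-response curves.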

[15] = target: Peroxisome proliferator-activated receptor gamma (Homo sapiens) (UniProt P37231); assay: qHTS assay for small molecule agonists of peroxisome proliferator-activated receptor gamma signaling (AID 588536; active = well fitted curve in the direction sought with a large enough effect in the signal ratio, with a control signal flat, not every such curve was filed as active; the % refers to the signal ratio;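 note: 0% = DMSO basal wells and 100% = rosiglitazone at 2 µM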); conditions: HEK293 PPARg-UAS-bla, beta-lactamase ratio, 16 h, percent of rosiglitazone response, DMSO as zero; series mostly up to 76.7 µM
Sequence of Peroxisome proliferator-activated receptor gamma (Homo sapiens) (P37231 whole entry, looked up): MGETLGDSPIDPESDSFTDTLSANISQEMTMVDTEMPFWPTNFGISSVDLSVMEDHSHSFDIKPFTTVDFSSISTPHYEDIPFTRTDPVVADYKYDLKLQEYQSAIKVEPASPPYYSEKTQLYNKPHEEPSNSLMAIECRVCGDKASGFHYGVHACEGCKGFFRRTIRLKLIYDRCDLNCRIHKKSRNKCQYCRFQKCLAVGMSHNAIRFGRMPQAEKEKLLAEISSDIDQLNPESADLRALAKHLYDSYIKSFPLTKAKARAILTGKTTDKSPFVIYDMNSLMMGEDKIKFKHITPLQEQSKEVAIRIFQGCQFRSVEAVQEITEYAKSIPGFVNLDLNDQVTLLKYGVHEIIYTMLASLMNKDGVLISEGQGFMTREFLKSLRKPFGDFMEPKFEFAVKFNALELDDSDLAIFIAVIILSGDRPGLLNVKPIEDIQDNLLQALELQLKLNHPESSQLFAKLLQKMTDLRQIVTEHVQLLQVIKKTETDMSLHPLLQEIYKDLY
Summary of the method: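 This is an agonist-mode beta-lactamase reporter assay in HEK293 PPAR-gamma-UAS-bla cells with 1% charcoal/dextran FBS. Compound titrations ran 16 h at 37 C before CCF4 detection. EC50 and efficacy are Hill fits scaled to 2 uM rosiglitazone (100%) and DMSO basal.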

[16] = qHTS assay for environmental chemicals that activate the Aryl hydrocarbon Receptor (AhR) signaling pathway (AID 651777); conditions: 1A2-DRE human hepatoma cells, luciferase, 24 h; activation: hits give high values; note: % of control where 0% means no effect; nearly all actives have a fitted effect of over 15% in size
Summary of the method: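 Measured luciferase activity, read 30 min after One-Glo addition at room temperature, from human hepatoma cells bearing a dioxin response element–CYP1A2 promoter reporter and exposed to compound for 24 hr at 37 C.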

[17] = qHTS assay for cell viability of HEK293 cells (AID 743288); conditions: ATP luminescence (CellTiter-Glo), 18 h, hits give low values; note: % is set by controls: 0 for no effect and ±100 for the full control effect; nearly all actives have a fitted effect of over 50% in size
Summary of the method: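 Viable-cell counts were inferred from luciferase-based ATP content in HEK293 cells seeded at 2,000/well, pre-incubated ≥5 h, then dosed with DMSO-solubilised compounds for 18 h at 37 C.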

[18] = qHTS assay for cell viability of the p53RE-bla HCT-116 cell line (AID 743292); conditions: p53RE-bla HCT-116 viability, ATP luminescence, 16 h; series mostly up to 95 µM; note: % is set by controls: 0 for no effect and ±100 for the full control effect; nearly all actives have a fitted effect of over 55% in size
Summary of the method: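 Intracellular ATP of p53RE-bla HCT-116 cells measured by luciferase luminescence following 16 h compound incubation at 37 C; DMSO-only wells served as vehicle controls.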

[19] = target: Nuclear receptor subfamily 1 group I member 2 (Rattus norvegicus) (UniProt Q9R1A7); assay: qHTS assay for small molecule activators of the rat pregnane X receptor (rPXR) signaling pathway (AID 651751; call rule not given here; note: 0% is about no effect); conditions: rPXR reporter cells, luciferase (One-Glo), 24 h
Sequence of Nuclear receptor subfamily 1 group I member 2 (Rattus norvegicus) (Q9R1A7 whole entry, looked up): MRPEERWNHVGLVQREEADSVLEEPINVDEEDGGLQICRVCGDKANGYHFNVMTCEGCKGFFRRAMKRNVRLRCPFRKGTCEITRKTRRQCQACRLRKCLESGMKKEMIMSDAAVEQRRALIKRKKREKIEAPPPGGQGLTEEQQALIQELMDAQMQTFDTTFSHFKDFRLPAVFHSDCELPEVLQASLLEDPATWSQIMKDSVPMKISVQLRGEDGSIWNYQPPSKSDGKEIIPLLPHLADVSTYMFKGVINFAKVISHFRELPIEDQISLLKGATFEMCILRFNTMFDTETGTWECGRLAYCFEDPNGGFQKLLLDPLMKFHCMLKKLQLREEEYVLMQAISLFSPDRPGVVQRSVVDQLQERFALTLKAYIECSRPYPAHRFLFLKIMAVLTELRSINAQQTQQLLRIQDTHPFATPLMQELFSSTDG

[20] = Cellular Toxicity (caspase-3) H-4-II-E (AID 663); conditions: H-4-II-E rat hepatoma; Potency: caspase-3 activation; series mostly up to 92.2 µM;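 note: cells exposed to compound for 16 hr before readout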
Summary of the method: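 Caspase 3/7 activation measured in H-4-II-E cells in complete culture medium after 16 hr treatment at 37 °C, using luciferase-coupled substrate readout; AC50 values come from Hill-equation fits of normalized concentration-response data.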

CC(=O)NNc1ccccc1
inactive: Potency [1] > 92 µM | Potency [2] | Potency [3] | Potency [4] | outcome [5] | caspase-3 activation [6] 1.53% | outcome [7] | Potency [8] | caspase-3 activation [9] -1.37% | outcome [10] | outcome [11] | Potency [12] | outcome [13] | Potency [14] | outcome [15] | activation [16] 2.76% | max response [17] 2.18% | Potency [18] | max response [19] -6.67%

Cc1cccc(N)c1C
inactive: Potency [1] > 92 µM | Potency [2] | Potency [3] | Potency [4] | outcome [5] | outcome [7] | Potency [8] | caspase-3 activation [9] 1.27% | outcome [10] | Potency [12] | outcome [13] | Potency [14] | outcome [15] | activation [16] 0.811% | max response [17] -7.16% | max response [19] -0.698%

NNC(N)=S
inactive: Potency [1] > 92 µM | Potency [2] | Potency [3] | Potency [4] | outcome [5] | caspase-3 activation [6] 0.589% | outcome [7] | Potency [8] | Potency [20] | caspase-3 activation [9] 0.435% | outcome [10] | Potency [12] | outcome [13] | Potency [14] | outcome [15] | activation [16] 0.972% | max response [17] 1.66% | Potency [18] | max response [19] 0.379%

OCCCCO
inactive: Potency [1] > 92 µM | Potency [2] | Potency [3] | Potency [4] | caspase-3 activation [6] -0.218% | Potency [8] | caspase-3 activation [9] -2.02% | outcome [10] | outcome [11] | Potency [12] | outcome [13] | Potency [14] | outcome [15] | activation [16] -0.427% | max response [17] -3.14% | Potency [18]

O=[N+]([O-])c1ccc(Cl)c(Cl)c1Cl
inactive: Potency [1] > 92 µM | Potency [2] | Potency [3] | Potency [4] | outcome [5] | caspase-3 activation [6] -0.417% | outcome [7] | Potency [8] | Potency [20] | outcome [10] | outcome [11] | Potency [12] | outcome [13] | Potency [14] | outcome [15] | activation [16] -1.85% | max response [17] 8.59% | Potency [18] | max response [19] -4.87%

Cc1cnc[nH]1
inactive: Potency [1] > 92 µM | Potency [2] | Potency [3] | Potency [4] | outcome [5] | caspase-3 activation [6] 1.79% | outcome [7] | Potency [8] | Potency [20] | caspase-3 activation [9] -0.172% | outcome [11] | Potency [12] | outcome [13] | Potency [14] | outcome [15] | activation [16] 1.06% | max response [17] -9.96% | Potency [18] | max response [19] -5.24%

CCCCCc1cc(O)cc(O)c1
inactive: Potency [1] > 92 µM | Potency [2] | Potency [3] | Potency [4] | caspase-3 activation [6] 1.33% | outcome [7] | Potency [8] | Potency [20] | caspase-3 activation [9] 1.25% | outcome [11] | Potency [12] | outcome [13] | Potency [14] | outcome [15] | activation [16] 9.87% | max response [17] -5.2% | Potency [18] | max response [19] -1.86%

O=P(OCCCl)(OCCCl)OCCCl
inactive: Potency [1] > 92 µM | Potency [2] | Potency [3] | Potency [4] | outcome [5] | caspase-3 activation [6] -1.25% | Potency [8] | Potency [20] | caspase-3 activation [9] 4.86% | outcome [10] | outcome [11] | Potency [12] | outcome [13] | Potency [14] | outcome [15] | activation [16] 0.332% | max response [17] -2.52% | Potency [18] | max response [19] 6.23%

CCCCOC(=O)c1ccccc1N
inactive: Potency [1] > 92 µM | Potency [2] | Potency [3] | Potency [4] | outcome [5] | outcome [7] | Potency [8] | Potency [20] | caspase-3 activation [9] 0.422% | outcome [10] | outcome [11] | Potency [12] | outcome [13] | Potency [14] | outcome [15] | activation [16] 0.138% | max response [17] -7.97% | Potency [18] | max response [19] -1.8%

CN(C)N=O
inactive: Potency [1] > 92 µM | Potency [2] | Potency [3] | Potency [4] | caspase-3 activation [6] 0.809% | outcome [7] | Potency [8] | Potency [20] | caspase-3 activation [9] 5.49% | outcome [10] | outcome [13] | Potency [14] | outcome [15] | activation [16] 0.336% | max response [17] -0.309% | Potency [18] | max response [19] 2.44%

Nn1cnnc1
inactive: Potency [1] > 92 µM | Potency [2] | Potency [3] | Potency [4] | caspase-3 activation [6] 0.14% | Potency [8] | Potency [20] | caspase-3 activation [9] 0.966% | outcome [10] | outcome [11] | Potency [12] | outcome [13] | Potency [14] | activation [16] 0.198% | Potency [18] | max response [19] 2.65%

c1ccc(NNc2ccccc2)cc1
inactive: Potency [1] > 92 µM | Potency [2] | Potency [3] | Potency [4] | outcome [5] | outcome [7] | Potency [8] | Potency [20] | outcome [10] | outcome [11] | outcome [13] | Potency [14] | max response [17] 2.88% and -1.77% | Potency [18] | max response [19] 12.1% and 2.7%

O=C(O)c1cccc(Cl)c1
inactive: Potency [1] > 92 µM | Potency [2] | Potency [3] | Potency [4] | outcome [5] | caspase-3 activation [6] -2.79% | outcome [7] | Potency [8] | Potency [20] | caspase-3 activation [9] -0.358% | outcome [10] | outcome [11] | Potency [12] | outcome [13] | Potency [14] | outcome [15] | activation [16] 0.728% | max response [17] -0.932% | Potency [18] | max response [19] 0.516%
